Data on 30 compounds can be found in PubChem BioAssay AID1851 (National Center for Advancing Translational Sciences (NCATS), 2009).

Out of some 16,000 compounds screened, about 4,000 (25%) were called active. About 26% were inconclusive and are not listed. Only a sample is shown. Values without a mark were called inactive. Calls follow the shape of the dose curve; as a rule, active = well fitted curve in the direction sought with a large enough effect; inconclusive = small, poorly fitted or top-dose-only effect, or effect the other way; inactive = no such curve, though single readings can be large or run the other way.

Usually AC50 stands for the midpoint of the concentration-response curve, whichever way the signal moves.
% is scaled to controls: 0 for no effect and ±100 for the full control effect.

In the experiment the target is Cytochrome P450 2C9 (Homo sapiens) (UniProt P11712). The experiment in a line: Cytochrome panel assay with activity outcomes. To be noted: recombinant CYP, pro-luciferin dealkylation, luminescence, p450-cyp2c9; series mostly up to 57.1 µM; activity, negative = inhibition: at the top concentration.
Cytochrome P450 2C9 (Homo sapiens), sequence (P11712 whole entry, looked up): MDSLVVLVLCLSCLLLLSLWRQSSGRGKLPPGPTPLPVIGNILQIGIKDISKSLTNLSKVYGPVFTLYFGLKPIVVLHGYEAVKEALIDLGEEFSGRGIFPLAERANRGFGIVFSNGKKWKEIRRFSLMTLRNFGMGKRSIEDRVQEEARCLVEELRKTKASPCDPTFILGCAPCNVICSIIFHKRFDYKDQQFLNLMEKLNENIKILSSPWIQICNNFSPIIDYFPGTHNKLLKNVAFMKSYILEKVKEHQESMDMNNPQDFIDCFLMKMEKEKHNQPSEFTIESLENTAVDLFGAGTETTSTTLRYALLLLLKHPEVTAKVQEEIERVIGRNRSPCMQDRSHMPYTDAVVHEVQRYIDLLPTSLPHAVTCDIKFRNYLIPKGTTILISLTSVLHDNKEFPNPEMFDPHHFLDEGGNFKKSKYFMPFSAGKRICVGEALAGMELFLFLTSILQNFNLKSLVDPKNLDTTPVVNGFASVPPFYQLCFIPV
On to `CCc1ccc(NC(=S)N2CCN(c3cccc(C(F)(F)F)c3)CC2)cc1`, for which the “activity, negative = inhibition” value is -24.1%.
On the same count and under the same terms, the value for `CCSc1nnc(NC(=O)Cc2ccccc2OC)s1` was -20.3%; that for `CCCn1nc(Oc2nc(NCC)nc(NC(C)C)n2)ccc1=O` was -18.8%.
In the case of `OC[C@@H]1O[C@@H](n2cnc3c(NC4CCCC4)ncnc32)[C@H](O)[C@H]1O`, the “activity, negative = inhibition” value was -16.1%.
The same measure, in the same setting: the value for `COc1ccccc1CN1CC[C@@]2(CCCN(S(=O)(=O)c3ccccc3)C2)C1` was -6.93%.
The same measure, in the same setting: as for `COc1ccc2c(c1)N(C[C@@H](C)CN(C)C)c1ccccc1S2`, the figure is 0.217% [at 25.6 µM]; as for `O=C(NCCCN1CCC(Cc2ccccc2)CC1)C1CCN(S(=O)(=O)N2CCOCC2)CC1`, -2.95%.
Same read-out and setting: the value for `COc1cccc(-c2cncnc2N(C)Cc2ccco2)c1` was -5.51% [at 2.29 µM]; that for `O=C(N/C(=C\c1cccnc1)C(=O)N1CCOCC1)c1cccc(Br)c1` was -30.3%.
Turning to `Cc1ccc(-c2cnc(NC(=O)CCC(=O)N3CCCCC3)n2C)cc1`, the “activity, negative = inhibition” value is 3.26%.
Same read-out and setting: as for `O=c1c(-c2ccc(F)cc2)nc2cnc(Nc3ccccc3)nc2n1Cc1cccs1`, the figure is -6.62%.
Same read-out and setting: as for `CC(C)N(CC(=O)O)CC(=O)O`, the figure is -8.23% [at 11.4 µM].
Turning to `Cc1ccc(S(=O)(=O)N(C)CC(=O)O/N=C(\N)c2ccccn2)cc1`, the “activity, negative = inhibition” value was 30%.
On to `CN1CCN(S(=O)(=O)c2ccc3[nH]cc(C(=O)O)c(=O)c3c2)CC1`, for which the “activity, negative = inhibition” value is -21.4%.
As to `CC1(C)Cc2c(sc3nc(SCC(=O)NCc4ccccc4)n(-c4ccccc4)c(=O)c23)CS1`, the AC50 was 6.31 µM (active).
Turning to `Cc1cccc(N/C(=N\S(=O)(=O)c2ccccc2)C(F)(F)F)c1`, the AC50 is 2.51 µM (active).
For the compound `CN1CCN([C@@H]2Cc3ccccc3Sc3ccc(Cl)cc32)CC1`, the “activity, negative = inhibition” value was -20.1%.
`COc1ccc(CNC(=O)C(c2ccc(C)cc2)N(Cc2cccs2)C(=O)c2ccc3c(c2)OCCO3)cc1` (stereo not given): the AC50 was 7.08 µM (active).
For `CCn1c(=O)[nH]c2ccccc2c1=O`, the “activity, negative = inhibition” value was 17.7%.
As to `Cc1ccccc1-n1nc2c(c1NC(=O)c1c(-c3ccccc3Cl)noc1C)CSC2`, the AC50 was 1.41 µM (active).
In the case of `Clc1ccc(Sc2ccc(/C=N/n3cnnc3)o2)cc1`, the concentration at half-maximal activity (AC50) was 7.94 µM (active).
Regarding `COC(=O)c1c(-c2cc(OC)c(OC)c(OC)c2)c2ccnc(OCc3ncccn3)c2c(=O)n1Cc1ccnc(C)c1`, the AC50 was 12.6 µM (active).
As for `O=C(c1cc(-c2ccncc2)nc2ccccc12)N1CCN(c2ccc(N3CCOCC3)nn2)CC1`, the AC50 is 1.26 µM (active).
For `Cc1ccc(Oc2ccccc2/C=C2\SC(=O)N(C)C2=O)cc1`, the AC50 is 10 µM (active).
Still for that read-out and setting: the value for `COc1ccc(-c2cc(C(F)(F)F)nc(N3CCCCC3)n2)cc1OC` was 10 µM (active).
With `COC(=O)Cn1c(=N)n(CCN2CCCCC2)c2ccccc21`, the “activity, negative = inhibition” value is -24.1%.
Still for that read-out and setting: as for `CCOC(=O)c1cnn(-c2cc(Oc3ccccc3)ncn2)c1N`, the figure is -9.04%.
Turning to `CCCCOc1ccc(CC(=O)NO)cc1`, the activity, negative = inhibition is -15.6% [at 25.6 µM].
As for `COc1cccc(-c2ccc3ncnc(NCCNC(C)=O)c3c2)c1`, the activity, negative = inhibition was -1.53% [at 2.29 µM].
For `O=C(Nc1cccc(F)c1)N1CCCC2(CCN(C(=O)c3ccncc3)CC2)C1`, the AC50 is 0.0794 µM (active).
